Only some compounds are listed: those with a hit (about 1.2% of all), similar ones and a draw of the others.
JMJD2C inh: inhibitors of GASC-1 histone demethylase, primary screen, biochemical, fluorescence, DELFIA europium. GST-JMJD2C(1-420) H3K9me3 demethylation. inhibition, % at 2.35 µM. hit rate 0.069% among 330,000. AID 2099, 2009;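 active = more than half of a compound's replicate wells show inhibition beyond 50%, single wells judged on their own value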;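 note: signal counts dimethyl H3K9 product captured on neutravidin plate; 0% = median of DMSO wells and 100% = 0.3 times that DMSO median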
GPR7 antag: GPR7 receptor antagonists, primary screen, cell-based, fluorescence, single concentration; Neuropeptides B/W receptor type 1 (Homo sapiens), P48145; GPR7-expressing cells, fluorescence antagonist assay; hit rate 1.1% among 290,000; inhibition, % at 4.4 µM; in the data active = inhibition above about 16%, passing the limit was not always enough;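 note: cells stimulated with the agonist NPW; 0% = agonist with vehicle and 100% = vehicle without agonist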
p-CIP stab down: p/CIP-EGFP fusion destabilizers, primary screen, fluorescence, F442A cells. hit rate 0.01% among 290,000. 16 h. decrease of EGFP signal, % at 10 µM. Q05BA5;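 active = EGFP signal decrease of at least 30% at 10 µM or well 3 SD below plate mean, unless failing retest; inactive = the rest, including hits failing retest or dose response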
VLA-4 inh: inhibition in human VLA-4 binding assay, primary screen, VLA-4 allosteric modulator project, MLPCN library, flow cytometry, VLA-4 expressing cells | ligand binding flow cytometry | AID 2557, 2010 | hit rate 0.2% among 330,000 | inhibition, % (about 7 µM as worked out from the volumes in the protocol); in the data active = inhibition above about 50%
VLA-4 mod pick: retest of VLA-4 allosteric modulators, confirmation, cell-based, cherry-picked plates, U937, HUTS-21 LIBS antibody. shares compounds with VLA-4 inh. U937 cells, HUTS-21 LIBS mAb binding, flow cytometry; LDV ligand present at threefold Kd. inhibition, % at 6.7 µM. hit rate 2% among 1,300. AID 2813, 2010; in the data active = inhibition above about 40%;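 note: 0% = ligand without compound and 100% = no ligand background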
Starred values were filed as active, the others as inactive; x = no result shown.

SMILES | JMJD2C inh | GPR7 antag | p-CIP stab down | VLA-4 inh | VLA-4 mod pick
COC(=O)C1=C(c2ccc(S(C)(=O)=O)cc2)C[C@@H]2CC[C@H]1N2C(=O)NCc1ccc(C(F)(F)F)cc1 | -9 | x | x | 19 | x
CN1C(=O)/C(=C/c2ccc(Cl)s2)C(=O)NC1=S | 5 | -1 | 6 | 19 | x
COC(=O)CC1=C(C(=O)OC)C2(C(=O)Nc3c(C)cccc32)C(C#N)=C(N)O1 (centres undefined) | 1 | -6 | 1 | 107* | -6
COc1ccc(C(=O)OC2CC3CCC(C2)[N+]3(C)[O-])cc1OC (centres undefined) | 5 | -10 | -16 | 6 | 0
C=C(C=O)C[C@@H]1C[C@H](O)C2OC3C[C@]4(C)OC5/C=C\CC6OC7C(CC=CCC6OC5CCCC4OC3CC2O1)OC1CC2OC3CC(=O)OC3C[C@@H](C)C[C@@]2(C)OC1C[C@@H]7C (some centres undefined) | 2 | x | -5 | 60* | 67*
Cc1ccc(S(=O)(=O)N(C)N=O)cc1 | x | x | x | 22 | x
Cc1nnc2ccc(-c3cccc(C(F)(F)F)c3)nn12 | -10 | x | x | 63* | -5
Cc1c(OC(=O)N(C)C)ccc2c1O/C(=C\c1ccco1)C2=O | 4 | 20 | 0 | 4 | x
CC1(C)C(C(=O)N2CCN(c3ccc(Cl)cc3)CC2)C1(C)C | 3 | 3 | -15 | 9 | x
NC(=O)Cn1cc(C(=O)c2ccccc2)c2ccccc21 | 8 | -2 | 9 | -7 | 0
COC(=O)C1CN(C#N)N(c2ccc(Cl)cc2)C12c1ccccc1-c1ccccc12 (centres undefined) | 9 | 12 | -18 | 62* | 53*
C=C(C=O)CC1CC(O)[C@]2(C)OC3C[C@@H]4OC5C[C@]6(C)O[C@]7(C)CCC8OC9C[C@]%10(C)OC(/C(C)=C\CO)C(O)CC%10OC9CC(C)C8OC7CC6O[C@]5(C)C/C=C\C4OC3CC2O1 (some centres undefined) | 8 | x | x | 2 | x
COc1cc(C(=O)OC2C[C@H]3CC[C@@H](C2)N3C)ccc1O (some centres undefined) | -2 | -7 | -16 | 11 | 2
C[N+]1(C)C2CCC1CC(OC(=O)c1ccco1)C2 (centres undefined) | -2 | -7 | -3 | -9 | x
Cc1ccsc1/C=C1\C(=O)NC(=S)N(C)C1=O | -5 | -8 | 3 | 46 | 34
C[C@]12CC[C@H](O)C[C@H]1CC[C@@H]1[C@@H]2C[C@@H](O)[C@]2(C)[C@@H](C3=CC(=O)OC3)CC[C@]12O | x | x | x | 51* | -2
COc1cc(C(=O)OC2C[C@H]3CC[C@@H](C2)N3)ccc1O (some centres undefined) | -7 | -5 | -3 | 2 | -3
Cc1cc(=O)n(-c2ccccc2)n1-c1ccccc1 | -4 | -12 | 8 | -19 | x
O=C(OC1CC2CCC(N2)C1C(=O)O)c1ccccc1 (centres undefined) | x | x | x | -6 | 3
COc1ccc(-n2c(CN3CCOCC3)nc3ccccc3c2=O)c(OC)c1 | -8 | -7 | 8 | 7 | x
CN1C2CCC1CC(OC(=O)c1cc(Cl)cc(Cl)c1)C2 (centres undefined) | -2 | 9 | -5 | 93* | -1
O=C1NC(=O)C(=Cc2ccc(-c3ccc(F)cc3O)o2)C(=O)N1 | 2 | 11 | -16 | -13 | x
COc1cccc(-c2sc3ccccc3c2-c2ccc(OCCN3CCOCC3)cc2)c1 | -7 | x | x | 17 | -1
CN1CCN(CCC(=O)OC2CC3CCC(C2)N3C)CC1 (centres undefined) | 2 | 1 | -1 | 12 | x
CC1(C)C[C@H]2C=C(C=O)[C@]3(C=O)C[C@]3(C)[C@H]2C1 | -10 | 4 | -4 | 65* | 48*
O=C1CN=C(c2ccccc2)c2cc(Cl)ccc2N1 | x | x | x | 24 | x
CCC(CO)(C(=O)OC1CC2CCC(C1)N2C)c1ccccc1 (centres undefined) | 6 | 3 | -6 | -2 | x
O=[N+]([O-])c1cnc[nH]1 | -2 | x | x | 5 | x
